The list is not random: actives were taken first. Their share in the collection is about 3.4%.
TEAD-YAP block = TEAD-YAP interaction inhibition; HEK-TIYL cells, TEAD-Gal4/YAP UAS-luciferase luminescence; inhibition, % at 9.12 µM; actives 1.4% (n = 640,000); in the data active means inhibition above about 32%
MITF primary = inhibitors of human MITF | O75030 | AlphaScreen MITF homodimerization, bead proximity signal | inhibition, % at 2.6 µM | actives 0.91% (n = 650,000) | AID 1259374; in the data active means inhibition above about 50%
GPR151 activ = human GPR151 activation | PathHunter beta-arrestin GPR151 cells, luminescence | activation, % at 11.2 µM | actives 1% (n = 650,000); in the data active means activation above about 4.9%
FBW7 activator = human FBW7 E3 ligase activation, primary screen. Q969H0. AlphaScreen FBW7–phospho-cyclin E peptide binding, activator screen. normalized activity (activation), % at 26.1 µM. actives 0.13% (n = 650,000); in the data active means normalized activity above about 1.9%;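 further: purified mutant Fbw7 with reduced substrate affinity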
Target sequence (Q969H0 whole entry, looked up): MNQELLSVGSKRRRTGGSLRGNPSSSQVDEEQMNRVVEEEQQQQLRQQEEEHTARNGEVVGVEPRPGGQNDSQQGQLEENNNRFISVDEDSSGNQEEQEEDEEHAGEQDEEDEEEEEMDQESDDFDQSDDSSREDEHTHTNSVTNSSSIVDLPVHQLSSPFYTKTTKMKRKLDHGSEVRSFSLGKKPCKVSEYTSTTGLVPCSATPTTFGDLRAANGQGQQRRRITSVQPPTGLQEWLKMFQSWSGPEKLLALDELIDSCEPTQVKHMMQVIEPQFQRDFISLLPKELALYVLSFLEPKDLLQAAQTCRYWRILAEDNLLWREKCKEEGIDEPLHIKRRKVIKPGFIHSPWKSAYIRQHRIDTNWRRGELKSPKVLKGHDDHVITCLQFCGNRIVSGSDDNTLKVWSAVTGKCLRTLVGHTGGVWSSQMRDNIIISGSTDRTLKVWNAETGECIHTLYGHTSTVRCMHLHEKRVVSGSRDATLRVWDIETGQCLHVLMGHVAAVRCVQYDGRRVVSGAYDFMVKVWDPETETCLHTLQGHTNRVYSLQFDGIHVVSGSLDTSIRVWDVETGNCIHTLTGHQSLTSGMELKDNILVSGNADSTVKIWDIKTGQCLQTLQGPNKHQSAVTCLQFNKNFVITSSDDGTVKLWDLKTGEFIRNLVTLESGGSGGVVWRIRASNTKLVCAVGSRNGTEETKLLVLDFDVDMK
MITF confirm = confirmation of human MITF inhibitors | shares compounds with MITF primary | AID 1259372 | actives 16% (n = 4,700) | AlphaScreen MITF homodimerization, biotin/His-MITF beads | inhibition, % at 2.6 µM;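 active means inhibition above a cutoff derived from the DMSO control wells, cut at about 28% in these data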;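 further: inhibitors lower the bead chemiluminescence by keeping MITF from dimerizing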
AS interf ctr = optically interferes with AlphaScreen signal; LysRS AlphaScreen counterscreen, signal interference, triplicate; inhibition, % at 2.6 µM; AID 1259376; actives 7.6% (n = 4,700); shares compounds with MITF primary;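 active means inhibition above a cutoff derived from the DMSO control wells, cut at about 30% in these data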
Of the large screens only hits and unclear results are named; the others gave an inactive call (follow-up assays come after a bar, where shown).

Oc1c(CN2CCN(c3cccc(Cl)c3)CC2)cc(Cl)c2cccnc12	none
CNC(=O)CN(c1ccc(Cl)cc1Cl)S(C)(=O)=O	none
CN(C)S(=O)(=O)c1ccc(C(=O)Nc2ncnc3c2CCC3)cc1	MITF primary 54.6 | MITF confirm inactive | AS interf ctr inactive
COc1ccc(OC)c(CN2CCN(C(=O)c3ccncc3)CC2)c1	MITF primary 74.0 | MITF confirm inactive | AS interf ctr inactive
COc1ccc(C(=O)CN2CCN(C)CC2)cc1	MITF primary 76.5 | MITF confirm inactive | AS interf ctr inactive
COCCNCCOc1ccc(C(C)C)c(C)c1	MITF primary 60.4 | MITF confirm inactive | AS interf ctr inactive
COc1ccc(C(C)=O)cc1CC1(c2ccc3c(c2)OCO3)C(=O)Nc2cc(F)ccc21 (configuration not stated)	none
COc1cc(CN2CCCC(C(=O)N3CCCCCC3)C2)cc(OC)c1OC (configuration not stated)	MITF primary 61.2 | MITF confirm inactive | AS interf ctr inactive
CN(C)c1cccc(Nc2nc(C(=O)NC3CCN(Cc4ccccc4)CC3)cs2)c1	MITF primary 57.6 | MITF confirm inactive | AS interf ctr inactive
Cc1ccc(OCCCN(C)C)c([N+](=O)[O-])c1	MITF primary 68.3 | MITF confirm inactive | AS interf ctr inactive
Cc1[nH]c(=O)[nH]c1C(=O)CCCCC(=O)OCC(=O)Oc1ccc2ccccc2c1	MITF primary 112 | MITF confirm 111 | AS interf ctr 98
OCCC1CN(Cc2ccccc2C(F)(F)F)CCN1C1CCCC1 (configuration not stated)	none
CN=c1scc(C)n1/N=C/C1CCCCC1	MITF primary 97 | MITF confirm inactive | AS interf ctr inactive
COCCCN1C(=O)CC(CC(=O)NC(C)c2nccs2)(c2ccccc2C)C1=O (configuration not stated)	none
CN1CCN(CC(=O)N(c2ccccc2)c2ccc(O)cc2)CC1	MITF primary 75 | MITF confirm inactive | AS interf ctr inactive
CCOC(=O)c1cnn(-c2ccc(OC)cc2)c1CNC(C)CO (configuration not stated)	none
COc1cccc(C2C(C(=O)OC(C)C)=C(C)NC3=C2C(=O)CC(C)(C)C3)c1OC (configuration not stated)	MITF primary 64.2 | MITF confirm inactive | AS interf ctr inactive
CC1(C)C(=O)NCCN1C(=O)C1CCN(S(=O)(=O)c2ccc(F)cc2)CC1	MITF primary 68 | MITF confirm inactive | AS interf ctr inactive
O=C(c1cccnc1)N1CCN(Cc2cccc(Br)c2)CC1	MITF primary 65 | MITF confirm inactive | AS interf ctr inactive
CN(C)CCCN(CCCN(C)C)Cc1ccc(C(F)(F)F)cc1	MITF primary 54 | MITF confirm inactive | AS interf ctr inactive
OC(CN1CCN(Cc2ccccc2)CC1)CN1c2ccccc2Sc2ccccc21 (configuration not stated)	MITF primary 56.4 | MITF confirm inactive | AS interf ctr inactive
Cc1cc(C)cc(NCc2ccc3c(c2)OCO3)c1	MITF primary 67 | MITF confirm inactive | AS interf ctr inactive
COc1ccc(C(=O)NC(c2ccccc2OC)c2cc(Cl)c3cccnc3c2O)cc1 (configuration not stated)	none
CCc1ccc(C(=O)/C=C/Nc2ccc(O)cc2)cc1	none
CCCOc1ccc(C2Oc3ccc(Br)cc3C3CC(c4ccc(Cl)cc4)=NN32)cc1 (configuration not stated)	MITF primary 74.4 | MITF confirm inactive | AS interf ctr inactive
O=C(c1cccc2ccccc12)N1CCN(Cc2cccnc2)CC1	MITF primary 60.5 | MITF confirm inactive | AS interf ctr inactive
C=CCc1cc(OC)ccc1OCCCN1CCN(C)CC1	MITF primary 81.9 | MITF confirm inactive | AS interf ctr inactive
C/C=C(\CC(NCc1ccccc1CC(OC)OC)c1ccc(C)o1)C[Si](C)(C)C (configuration not stated)	none
COc1ccc(OC)c(CN2CCN(Cc3cccc(Br)c3)CC2)c1	MITF primary 59 | MITF confirm inactive | AS interf ctr inactive
C=CCN(CC=C)C(=O)C1CCN(Cc2cc(Br)c(O)c(OC)c2)CC1	MITF primary 69 | MITF confirm inactive | AS interf ctr inactive
COc1ccc(CNS(=O)(=O)c2cccc(C#N)c2)cc1OC	none
COc1ccc(C2=CC(=O)Nc3ccccc3S2)cc1	none
O=C(COC(=O)c1ccc2c(c1)C1C=CCC1C(c1ccc(Br)cc1)N2)c1ccc(Cl)cc1 (configuration not stated)	none
CCOc1cc(CN2CCCC2)ccc1OC	none
COCCCNCCCCOc1ccc(OCc2ccccc2)cc1	MITF primary 52.9 | MITF confirm inactive | AS interf ctr inactive
Fc1ccc(CSc2nnc(CNc3ccc(F)cc3)o2)cc1	none
c1ccc(COc2ccc(OCCN3CCNCC3)cc2)cc1	MITF primary 70.5 | MITF confirm inactive | AS interf ctr inactive
CCOc1ccc(OCCCNCCOC)cc1	MITF primary 56.9 | MITF confirm inactive | AS interf ctr inactive
CCc1nc2ccccc2c(NC(=O)CN2CCN(CCO)CC2)c1C	MITF primary 69.4 | MITF confirm inactive | AS interf ctr inactive
CCN1CCN(CCOc2cccc(C(F)(F)F)c2)CC1	MITF primary 60.7 | MITF confirm inactive | AS interf ctr inactive
COc1ccc(C(=O)CNCC2CCCO2)cc1OC (configuration not stated)	MITF primary 69 | MITF confirm inactive | AS interf ctr inactive
CC(C(=O)Nc1ccc(C#N)cc1)N1CCN(S(=O)(=O)c2ccccc2F)CC1 (configuration not stated)	MITF primary 85 | MITF confirm inactive | AS interf ctr inactive
CC(=O)N1CCN(C(=O)c2ccc(C#N)cc2)CC1	none
Cc1n[nH]c(=O)nc1N/N=C/c1ccc(O)cc1	none
COC(=O)c1c(NC(=O)/C=C/C(=O)O)sc2c1CCN(C(C)=O)C2	MITF primary 83.0 | MITF confirm inactive | AS interf ctr inactive
COCCNC(=O)C(=O)N/N=C(\C)CC(=O)NC1CCCCCCC1	none
CCCC(=O)Nc1nnc(-c2ccc(Cl)s2)o1	none
CCN1CCN(C(=O)c2ccoc2C)CC1	none
CCOC(=O)N1CCN(C(=O)CN2CCC(Cn3cnc4ccccc43)CC2)CC1	MITF primary 76 | MITF confirm inactive | AS interf ctr inactive
Cc1sc2nc(SCC(=O)NC3CCCC3)nc(N)c2c1C	none
CN(C(=O)COC(=O)c1ccc(Cl)c(N)c1)C1CCS(=O)(=O)C1 (configuration not stated)	none
COc1ccc(Oc2ncnc3c2cnn3-c2ccccc2)cc1	none
CCOc1cc(CN2CCN(Cc3cc(OC)c(OC)c(OC)c3)CC2)ccc1OC	MITF primary 71 | MITF confirm inactive | AS interf ctr inactive
